The target in experiment [1] is Albumin (Bos taurus) (UniProt P02769). Description: bovine serum albumin binders on microarray, profiling panel, artefact control for SMM control protein annotation, biochemical, small-molecule microarray, Alexa647 label, 635/667 nm fluorescence (AID 1118).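 Note: score merges 667 nm emission intensity and signal-to-noise per printed compound spot.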 The settings on record: BSA-A647 binding, fluorescence 635 nm, higher = more signal.
Experiment [2] in a line: small-molecule microarray binders of probe aXIP, primary screen, biochemical, NeuroSMM set, 635/667 nm fluorescence (AID 1119).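 Note: probe is the protein aXip251-270 applied at 1 µg/mL to compound-printed slides; binding of probe to printed compounds measured as 667 nm fluorescence plus signal to noise.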 The settings on record: higher = more signal, called active from +8 up or from −8 down.
A short description of experiment [3]: small-molecule binders of probe aNOTCH3, primary screen, biochemical, small-molecule microarray, 635/667 nm fluorescence (AID 1120).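 Note: probe is a biotin-tagged antibody raised against NOTCH3 rather than NOTCH3 protein; score merges spot fluorescence near 667 nm with spot signal to noise.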 Conditions: higher = more signal.
Experiment [4] in a line: small-molecule binders of probe aNOTCH2, primary screen, biochemical, small-molecule microarray, 635/667 nm fluorescence (AID 1121).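 Note: score merges feature fluorescence read at 667 nm with its signal to noise.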 The settings on record: higher = more signal.
For experiment [5], the target named is Carbonic anhydrase 2 (Homo sapiens) (UniProt P00918). Description: CAII small-molecule binders, profiling panel, biochemical, small-molecule microarray, Alexa647-labelled CAII (AID 1122). The settings on record: CAII-A647 binding fluorescence, higher = more signal.
The nature of experiment [6]: COS7 lysate on small-molecule microarray, probe aHis, 635 nm (AID 1123).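 Note: z-score combines 667nm fluorescence intensity with signal-to-noise per printed compound spot.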 Conditions: COS7 cell lysate, fluorescence, higher = more signal.
A short description of experiment [7]: compound binding in COS7 lysate, probe aLAP1, primary screen, cell lysate, small-molecule microarray (AID 1124).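 Note: lysate comes from COS7 cells expressing LAP1 and is applied at 0.3 µg/mL; score merges spot fluorescence near 667 nm with signal-to-noise over triplicate slides.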 The settings on record: probe aLAP1, fluorescence, higher = more signal.
Experiment [8] relates to Sam68 (KHDRBS1). Description: Sam68 small-molecule binders, primary screen, biochemical, small-molecule microarray, 635 nm fluorescence (AID 1125).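 Note: score merges 667 nm channel intensity with signal to noise over triplicate slides.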 Conditions: small-molecule microarray binding, higher = more signal.
Experiment [9] has as its system Chordin-like protein 2 (CHRDL2). Kind of experiment: CHRDL2 small-molecule binders, primary screen, biochemical, small-molecule microarray, 635 nm fluorescence (AID 1126).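 Note: printed compound slides probed with Chrdl2 protein at 4 µg/mL for 1 h at 4 C; score merges 667 nm emission intensity with signal to noise over three replicate slides.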 Conditions: small-molecule microarray binding, fluorescence 635 nm; higher = more signal.
Experiment [10] addresses Concanavalin-A (Canavalia ensiformis) (UniProt P02866). Kind of experiment: ConA small-molecule binders, primary screen, artefact control for SMM control protein annotation, biochemical, small-molecule microarray, Alexa647 label, 635 nm (AID 1127).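 Note: z combines 667 nm emission intensity with signal-to-noise across three replicate slides.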 Conditions: ConA-A647 binding fluorescence, higher = more signal.
The nature of experiment [11]: anti-His antibody binders, primary screen, artefact control for SMM control protein annotation, biochemical, small-molecule microarray, 635 nm fluorescence (AID 1128).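 Note: score merges feature fluorescence with signal-to-noise for each printed compound spot.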 Conditions: anti-His Alexa647 antibody binding, higher = more signal.
Experiment [12] relates to Human papillomavirus type 1a E7 protein (residues 1-88). Description: HPV1a E7 small-molecule binders, primary screen, biochemical, small-molecule microarray, residues 1-88, 635 nm (AID 1129). Conditions: small-molecule microarray binding, fluorescence 635 nm; higher = more signal.
In experiment [13] the target is Focal adhesion kinase 1 (Homo sapiens) (UniProt Q05397). Description: small-molecule microarray binders of FAK, primary screen, biochemical, 635/667 nm fluorescence, BSA, DTT (AID 1130).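 Note: composite of spot emission at 667 nm and signal to noise over triplicate slides.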 Conditions: PTK2 binding, 635 nm fluorescence, higher = more signal.
Sequence of Focal adhesion kinase 1 (Homo sapiens) (Q05397 whole entry, looked up): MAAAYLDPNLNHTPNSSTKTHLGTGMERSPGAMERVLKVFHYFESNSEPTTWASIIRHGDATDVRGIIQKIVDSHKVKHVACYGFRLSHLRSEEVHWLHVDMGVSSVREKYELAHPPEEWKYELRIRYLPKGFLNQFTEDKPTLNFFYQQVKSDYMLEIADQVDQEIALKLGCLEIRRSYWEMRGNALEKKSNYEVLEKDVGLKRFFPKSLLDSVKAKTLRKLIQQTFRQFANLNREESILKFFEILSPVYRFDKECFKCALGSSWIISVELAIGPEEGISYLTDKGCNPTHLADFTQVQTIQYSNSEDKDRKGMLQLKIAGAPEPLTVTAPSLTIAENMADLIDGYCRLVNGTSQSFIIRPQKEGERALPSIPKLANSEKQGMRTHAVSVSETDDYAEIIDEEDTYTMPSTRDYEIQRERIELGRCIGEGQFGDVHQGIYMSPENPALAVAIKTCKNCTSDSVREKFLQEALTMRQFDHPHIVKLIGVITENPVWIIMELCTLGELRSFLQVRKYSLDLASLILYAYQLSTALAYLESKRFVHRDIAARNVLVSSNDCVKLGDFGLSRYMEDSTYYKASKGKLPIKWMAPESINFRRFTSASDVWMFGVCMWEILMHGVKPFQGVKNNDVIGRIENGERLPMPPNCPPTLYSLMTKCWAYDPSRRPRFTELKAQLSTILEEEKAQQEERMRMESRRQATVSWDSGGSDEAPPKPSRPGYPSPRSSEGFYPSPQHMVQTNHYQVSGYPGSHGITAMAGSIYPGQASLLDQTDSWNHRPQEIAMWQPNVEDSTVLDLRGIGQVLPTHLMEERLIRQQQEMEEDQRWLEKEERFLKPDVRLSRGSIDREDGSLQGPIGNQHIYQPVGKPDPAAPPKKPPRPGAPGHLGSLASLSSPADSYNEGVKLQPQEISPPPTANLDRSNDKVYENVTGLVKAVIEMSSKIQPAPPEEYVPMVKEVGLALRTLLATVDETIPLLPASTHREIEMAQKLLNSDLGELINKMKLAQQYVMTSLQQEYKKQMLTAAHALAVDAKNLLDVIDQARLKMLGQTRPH
Experiment [14] deals with Fibrinogen (Alexa647-labelled). Description: fibrinogen binders on compound microarrays, profiling panel, artefact control for SMM control-protein annotation, biochemical, small-molecule microarray, 635/667 nm fluorescence (AID 1131).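 Note: z-score merges 667 nm fluorescence with per-spot signal-to-noise over triplicate slides.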 Conditions: fibrinogen-A647 binding fluorescence, higher = more signal.
Experiment [15] deals with Follistatin (Homo sapiens) (UniProt P19883). Description: follistatin binders on small-molecule microarrays, primary screen, biochemical, small-molecule microarray, 635/667 nm fluorescence (AID 1132). Conditions: FST binding, 635 nm fluorescence, higher = more signal.
Sequence of Follistatin (Homo sapiens) (P19883 whole entry, looked up): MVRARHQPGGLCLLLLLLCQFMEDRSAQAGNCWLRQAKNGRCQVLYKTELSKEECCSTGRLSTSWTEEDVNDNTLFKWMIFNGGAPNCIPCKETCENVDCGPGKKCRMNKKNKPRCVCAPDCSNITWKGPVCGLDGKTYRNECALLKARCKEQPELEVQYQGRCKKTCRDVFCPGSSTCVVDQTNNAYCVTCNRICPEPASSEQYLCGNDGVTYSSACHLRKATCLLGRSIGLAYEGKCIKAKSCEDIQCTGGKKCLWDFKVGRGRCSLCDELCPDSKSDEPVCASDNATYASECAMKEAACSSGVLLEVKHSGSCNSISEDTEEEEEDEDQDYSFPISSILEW
Experiment [16] addresses Fibroblast growth factor 2 (Homo sapiens) (UniProt P09038). Kind of experiment: FGF2 binders on small-molecule microarrays, primary screen, biochemical, small-molecule microarray, 635/667 nm fluorescence (AID 1133). The settings on record: small-molecule microarray binding, FGF2, fluorescence 635/667; higher = more signal.
Experiment [17] is described as follows: mitochondrial membrane potential change in A549 cells, profiling panel, cell-based, JC-1 fluorescence, basal, 24 h, 100 nL (AID 1138).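 Note: A549 lung adenocarcinoma cells under basal conditions with no added stimulus; test concentration not given here.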 Conditions: higher = more signal.
The subject of experiment [18] is Lefty1. Description: Lefty1 binders on small-molecule microarrays, primary screen, biochemical, small-molecule microarray, 635/667 nm fluorescence (AID 1139). Conditions: small-molecule microarray binding, fluorescence 635/667; higher = more signal.
The subject of experiment [19] is wheat germ agglutinin (Triticum aestivum), Alexa647-labelled. Kind of experiment: wheat germ agglutinin binders on compound microarrays, profiling panel, artefact control for SMM control-protein annotation, biochemical, small-molecule microarray, 635/667 nm fluorescence (AID 1140).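 Note: score merges 667 nm feature emission with signal to noise over triplicate slides.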 The settings on record: WGA-A647 binding, 635 nm fluorescence, higher = more signal.

For experiment [20], the target named is Luciferin 4-monooxygenase (Photinus pyralis) (UniProt P08659). Kind of experiment: firefly luciferase enzyme inhibitors, primary screen, biochemical, luminescence, purified enzyme, 2006 set (AID 1141).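 Note: cell-free assay with purified firefly luciferase at 100 ng per well in PBS; test concentration not given here.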 The settings on record: SteadyGlo luminescence, 30 min, higher = more signal, called active from +8 up or from −8 down.
Sequence of Luciferin 4-monooxygenase (Photinus pyralis) (P08659 whole entry, looked up): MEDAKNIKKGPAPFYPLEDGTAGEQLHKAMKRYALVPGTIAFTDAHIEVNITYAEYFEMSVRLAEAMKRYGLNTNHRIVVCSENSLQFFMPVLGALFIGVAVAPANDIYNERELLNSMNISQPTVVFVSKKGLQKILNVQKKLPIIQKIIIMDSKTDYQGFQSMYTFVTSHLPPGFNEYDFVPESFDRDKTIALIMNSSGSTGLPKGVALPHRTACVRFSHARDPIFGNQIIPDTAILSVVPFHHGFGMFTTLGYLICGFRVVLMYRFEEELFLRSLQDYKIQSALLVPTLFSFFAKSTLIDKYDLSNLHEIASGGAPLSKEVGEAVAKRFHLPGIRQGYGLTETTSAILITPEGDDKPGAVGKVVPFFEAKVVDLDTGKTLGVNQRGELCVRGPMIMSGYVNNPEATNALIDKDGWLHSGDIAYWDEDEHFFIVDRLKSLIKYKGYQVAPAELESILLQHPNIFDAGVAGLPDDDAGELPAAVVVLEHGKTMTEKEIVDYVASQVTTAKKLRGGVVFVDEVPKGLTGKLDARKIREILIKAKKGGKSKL

The source made the active and inactive calls.

Our source for the composite z-score, composite Z-score and z-score values is PubChem BioAssay.

Sequence of Albumin (Bos taurus) (P02769 whole entry, looked up): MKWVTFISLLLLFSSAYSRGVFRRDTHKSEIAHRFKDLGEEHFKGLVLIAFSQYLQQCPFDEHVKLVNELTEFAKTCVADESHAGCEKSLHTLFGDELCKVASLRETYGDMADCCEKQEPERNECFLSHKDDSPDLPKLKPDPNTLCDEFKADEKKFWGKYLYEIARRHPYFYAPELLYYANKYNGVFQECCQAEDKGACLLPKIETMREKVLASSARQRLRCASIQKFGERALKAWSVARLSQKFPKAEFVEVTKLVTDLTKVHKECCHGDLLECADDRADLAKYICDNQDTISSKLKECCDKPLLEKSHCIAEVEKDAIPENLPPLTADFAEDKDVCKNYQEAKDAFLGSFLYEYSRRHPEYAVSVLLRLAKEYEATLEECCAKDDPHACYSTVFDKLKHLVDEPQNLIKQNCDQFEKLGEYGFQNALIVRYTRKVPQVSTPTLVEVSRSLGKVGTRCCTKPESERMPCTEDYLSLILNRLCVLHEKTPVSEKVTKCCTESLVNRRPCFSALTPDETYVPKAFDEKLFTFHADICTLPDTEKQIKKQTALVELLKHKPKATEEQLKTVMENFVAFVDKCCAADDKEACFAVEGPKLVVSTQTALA
Sequence of Concanavalin-A (Canavalia ensiformis) (P02866 whole entry, looked up): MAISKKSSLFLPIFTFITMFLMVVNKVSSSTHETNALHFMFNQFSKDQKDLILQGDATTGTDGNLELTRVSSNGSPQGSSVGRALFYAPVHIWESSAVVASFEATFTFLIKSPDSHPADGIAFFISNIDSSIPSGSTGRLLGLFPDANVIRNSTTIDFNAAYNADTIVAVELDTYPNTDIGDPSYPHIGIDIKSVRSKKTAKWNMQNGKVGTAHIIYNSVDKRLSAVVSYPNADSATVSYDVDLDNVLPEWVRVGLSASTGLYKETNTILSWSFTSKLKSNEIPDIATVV
Sequence of Fibroblast growth factor 2 (Homo sapiens) (P09038 whole entry, looked up): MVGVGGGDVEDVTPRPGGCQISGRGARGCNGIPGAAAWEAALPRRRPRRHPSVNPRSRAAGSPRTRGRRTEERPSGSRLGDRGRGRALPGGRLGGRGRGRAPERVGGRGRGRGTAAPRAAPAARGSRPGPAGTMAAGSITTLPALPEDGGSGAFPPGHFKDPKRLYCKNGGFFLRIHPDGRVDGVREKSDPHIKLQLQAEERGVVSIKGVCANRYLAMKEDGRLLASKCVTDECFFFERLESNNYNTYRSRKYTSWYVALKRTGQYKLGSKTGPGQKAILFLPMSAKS

Regarding `O=C1[C@H]2C=C(Br)[C@H](C[C@@H]2OCCCCCCO)[C@@]12CO2`, the composite z-score in experiment [1] is -0.699; in experiment [3] it was 0.265; in [4], -0.0064; in experiment [5], -0.382; in [6], -0.469; in [7] it was 0.206. The composite z-score in [8] was -0.733; in [9] it was 0.0547; in experiment [10] it was -1.57; in [11], -0.847; in experiment [12], -1.57; in [13], -0.191. Moreover, the composite z-score in [14] was -1.94; in experiment [15], -0.266; in experiment [16], 0.263; in [18] it was -0.406; in experiment [19], -2.03. For the same molecule, the composite Z-score in [2] was 0.926 (inactive). Besides, the z-score in experiment [17] was -0.363; in experiment [20], 0.364 (inactive).
`COc1ccc(C#Cc2ccc3c(c2)[C@]2(C(=O)N3)[C@H](c3ccc(O)cc3)N3[C@H](c4ccccc4)[C@H](c4ccccc4)OC(=O)[C@H]3[C@@H]2C(=O)N2CCc3cc(OC)c(OC)cc3C2)cc1`: the composite z-score in experiment [1] is 0.719; in experiment [3], 0.0196; in experiment [4], -0.12; in [5], 0.459; in [6], 1.33; in [7], 0.326. Moreover, the composite z-score in experiment [8] amounted to 1.31; in experiment [9], 0.356; in [10], 1.12; in experiment [11] it was 0.645; in experiment [12], 1.19; in [13], 0.174. Also, the composite z-score came to 0.933 in experiment [14]; 1.15 in experiment [15]; 1.36 in experiment [16]; 1.12 in [18]; 0.384 in experiment [19]. For the same molecule, in [2], the composite Z-score is 1.39 (inactive). In addition, the z-score is -0.577 in [17] and -0.798 (inactive) in [20].
As to `O=C(CS)NCCCCCNC(=O)[C@@H]1C[C@@H]2C(=O)NCC(=O)N2[C@@H]1c1ccc(O)cc1`, the composite z-score was -0.911 in [1]; -0.189 in experiment [3]; -0.213 in [4]; 0.552 in experiment [5]; 0.559 in [6]; 0.144 in experiment [7]. Further, the composite z-score in experiment [8] stood at 0.692; in [9], 0.616; in experiment [10] it was 0.53; in experiment [11] it was 1.79; in [12], 0.443; in experiment [13], 0.393. For the same molecule, the composite z-score in experiment [14] was -0.135; in experiment [15] it was 1.18; in experiment [16], 1.24; in experiment [18] it was 0.269; in [19] it was -0.855. The composite Z-score in experiment [2] is 2 (inactive). Further, the z-score in experiment [17] is -0.977; in [20], -1.24 (inactive).
On to `Cc1ccc(S[C@]2(C(=O)O)CC(=O)N(C(C)C)[C@@H]2c2ccc(CO)cc2)cc1`, for which the composite z-score in [1] was 0.07; in [3], -0.139; in [4], -0.107; in experiment [5], 0.648; in experiment [6] it was -0.216; in experiment [7], 1.14. The composite z-score was 0.462 in experiment [8]; -0.215 in experiment [9]; 0.394 in experiment [10]; 0.715 in [11]; -0.386 in experiment [12]; 0.104 in experiment [13]. For the same molecule, the composite z-score in [14] is -0.307; in [15], 0.0281; in experiment [16] it was -0.129; in experiment [18], -0.0075; in experiment [19], 0.557. For the same molecule, the composite Z-score in experiment [2] is 0.264 (inactive). Also, the z-score is -0.233 in [17] and 0.568 (inactive) in [20].
`COC(=O)[C@@]1(Cc2ccc(OC)cc2)[C@H]2c3cc(C(=O)N4CCCC4)n(CCCNc4ncc(C(F)(F)F)cc4Cl)c3C[C@H]2CN1C(=O)c1ccccc1`: the composite z-score stood at 0.978 in experiment [1]; 1.09 in experiment [3]; 0.787 in experiment [4]; 0.516 in [5]; 0.97 in experiment [6]; 0.213 in experiment [7]. In addition, the composite z-score in experiment [8] was found to be 0.313; in experiment [9], 0.269; in [10], 0.878; in experiment [11], 2.65; in experiment [12], 1.14; in experiment [13] it was 1.1. Moreover, the composite z-score is 0.768 in [14]; 1.12 in experiment [15]; -0.167 in [16]; 0.337 in experiment [18]; 0.626 in experiment [19]. Also, the composite Z-score in [2] is -0.682 (inactive). Further, the z-score in experiment [17] was -1.51; in experiment [20], 2.54 (inactive).
